A short description of experiment [1]: antimalarial activity against Dd2 strain (AID 2302;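 active means growth inhibition above 50% at the single 2 µM test dose, taken to imply half-maximal potency below 2 µM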;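 further: 0% = DMSO untreated growth and 100% = chloroquine plus artemisinin killed control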). Particulars: P. falciparum Dd2 in RBCs, LDH growth readout, 72 h; at 2 µM; stronger effect = higher value.
Experiment [2] is described as follows: HepG2 cytotoxicity, primary screen, cytotoxicity control for P. falciparum antimalarial project, cell-based, ATP luminescence (AID 2303;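 active means inhibition above 50%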;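 further: 0% = DMSO wells and 100% = digitonin-killed cells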). Particulars: HepG2 viability, 24-48 h, at 10 µM, stronger effect = higher value.
Experiment [3] concerns the target L-lactate dehydrogenase (Plasmodium falciparum (isolate CDC / Honduras)) (UniProt Q27743). The experiment in a line: PfLDH activity inhibition – cell lysate, 3D7 strain, counter-screen for P. falciparum growth inhibition project (AID 2304).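 Further: 0% = vehicle and 100% = reference inhibitor.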 Particulars: P. falciparum 3D7 crude extract, LDH APAD/NBT absorbance; at 2 µM; stronger effect = higher value. (In general: Counterscreens check selectivity or assay interference.)

The nature of experiment [4]: inhibition of 3D7 malaria parasite growth – strain 3D7 (AID 2306).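 Further: 0% = DMSO wells and 100% = chloroquine plus artemisinin control wells.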 The following applies: P. falciparum 3D7 erythrocytic growth, LDH absorbance, 72 h; at 2 µM; stronger effect = higher value.
Experiment [5] concerns the target Calcium-dependent protein kinase 1 (Plasmodium falciparum (isolate 3D7)) (UniProt P62344). Description: PfCDPK1 kinase inhibitors, biochemical, TCAMS library (AID 1159585; cut-off not given, nearly all actives have IC50 up to about 0.98 µM;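 further: inhibitors leave more ATP so luminescence rises with inhibition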). Particulars: recombinant PfCDPK1, Kinase-Glo ATP depletion luminescence. For orientation: Kinase-Glo measures the ATP left after a reaction by luminescence.
The target of experiment [6] is Plasmodium falciparum protein kinase 6 (PK6, PF3D7_1337100) (UniProt Q8IDW1). Description: PfPK6 kinase inhibitors, biochemical, TCAMS library (AID 1159586). Particulars: recombinant PfPK6, Kinase-Glo ATP depletion luminescence.
Plasmodium falciparum protein kinase 6 (PK6, PF3D7_1337100), sequence (Q8IDW1 1-305): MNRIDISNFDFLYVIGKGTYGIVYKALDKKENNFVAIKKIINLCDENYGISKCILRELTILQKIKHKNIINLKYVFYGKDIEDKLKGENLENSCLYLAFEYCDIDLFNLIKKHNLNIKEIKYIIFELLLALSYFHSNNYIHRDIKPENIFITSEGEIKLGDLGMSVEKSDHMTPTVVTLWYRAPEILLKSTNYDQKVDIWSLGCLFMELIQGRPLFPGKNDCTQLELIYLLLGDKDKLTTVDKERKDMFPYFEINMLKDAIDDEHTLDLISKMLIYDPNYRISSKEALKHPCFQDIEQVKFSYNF
Experiment [7] has as its target Protein kinase 7 (PK7), Plasmodium falciparum 3D7 (PF3D7_0213400) (UniProt Q7YTF7). The experiment in a line: inhibition of Plasmodium PK7 catalytic activity – biochemical, TCAMS antimalarial set, Kinase-Glo luminescence (AID 1159587). Particulars: recombinant PfPK7, Kinase-Glo ATP depletion luminescence.
Experiment [8] deals with Calcium-dependent protein kinase 4 (Plasmodium falciparum (isolate 3D7)) (UniProt Q8IBS5). Description: PfCDPK4 kinase inhibitors, biochemical, TCAMS library (AID 1159588; cut-off not given, nearly all actives have IC50 up to about 0.91 µM). Particulars: recombinant PfCDPK4, Kinase-Glo ATP depletion luminescence.
Calcium-dependent protein kinase 4 (Plasmodium falciparum (isolate 3D7)), sequence (Q8IBS5 whole entry, looked up): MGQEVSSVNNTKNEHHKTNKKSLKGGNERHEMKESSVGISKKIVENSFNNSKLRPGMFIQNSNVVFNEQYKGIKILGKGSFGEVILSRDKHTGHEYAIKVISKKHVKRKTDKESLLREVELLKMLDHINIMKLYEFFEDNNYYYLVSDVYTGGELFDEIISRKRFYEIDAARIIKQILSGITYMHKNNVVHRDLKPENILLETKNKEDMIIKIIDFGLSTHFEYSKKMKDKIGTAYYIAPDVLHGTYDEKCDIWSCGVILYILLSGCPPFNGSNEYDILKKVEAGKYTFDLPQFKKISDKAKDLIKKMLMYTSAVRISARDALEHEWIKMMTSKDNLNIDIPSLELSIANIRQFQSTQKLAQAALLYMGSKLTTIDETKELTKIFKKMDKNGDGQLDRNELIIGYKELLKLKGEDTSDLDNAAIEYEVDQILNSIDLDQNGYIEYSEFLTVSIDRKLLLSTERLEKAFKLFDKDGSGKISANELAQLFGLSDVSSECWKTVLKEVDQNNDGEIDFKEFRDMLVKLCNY

Unmarked numbers belong to inactive results. For some of these results: Potency and affinity values are given separately. Active and inactive are the calls of the source. Unless noted, how the calls were made is not given here.

What is called inhibition is the drop in the measured response relative to a control, in per cent.

Protein kinase 7 (PK7), Plasmodium falciparum 3D7 (PF3D7_0213400), sequence (Q7YTF7 1-343): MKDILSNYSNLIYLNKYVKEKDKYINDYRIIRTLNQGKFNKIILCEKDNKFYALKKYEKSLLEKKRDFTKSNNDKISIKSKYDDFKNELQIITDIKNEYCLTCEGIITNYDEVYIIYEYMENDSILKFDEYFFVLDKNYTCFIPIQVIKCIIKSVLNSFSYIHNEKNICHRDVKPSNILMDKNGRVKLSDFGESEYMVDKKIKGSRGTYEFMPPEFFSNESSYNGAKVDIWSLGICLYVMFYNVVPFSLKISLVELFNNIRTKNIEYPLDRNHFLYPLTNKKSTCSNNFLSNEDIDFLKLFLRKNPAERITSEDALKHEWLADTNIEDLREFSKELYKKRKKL
Calcium-dependent protein kinase 1 (Plasmodium falciparum (isolate 3D7)), sequence (P62344 whole entry, looked up): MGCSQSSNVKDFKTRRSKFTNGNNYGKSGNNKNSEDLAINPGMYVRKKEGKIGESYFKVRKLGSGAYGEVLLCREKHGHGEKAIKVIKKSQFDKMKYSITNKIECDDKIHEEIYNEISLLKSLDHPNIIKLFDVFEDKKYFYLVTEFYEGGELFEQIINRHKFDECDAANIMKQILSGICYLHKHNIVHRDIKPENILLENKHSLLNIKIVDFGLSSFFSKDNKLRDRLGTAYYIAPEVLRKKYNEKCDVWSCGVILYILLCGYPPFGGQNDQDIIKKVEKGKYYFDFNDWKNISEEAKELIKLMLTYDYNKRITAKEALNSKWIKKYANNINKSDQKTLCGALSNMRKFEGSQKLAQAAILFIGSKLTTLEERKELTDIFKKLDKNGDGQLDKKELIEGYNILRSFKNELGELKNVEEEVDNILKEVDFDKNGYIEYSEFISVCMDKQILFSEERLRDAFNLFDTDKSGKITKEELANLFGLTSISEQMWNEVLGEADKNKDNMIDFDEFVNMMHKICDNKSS
L-lactate dehydrogenase (Plasmodium falciparum (isolate CDC / Honduras)), sequence (Q27743 whole entry, looked up): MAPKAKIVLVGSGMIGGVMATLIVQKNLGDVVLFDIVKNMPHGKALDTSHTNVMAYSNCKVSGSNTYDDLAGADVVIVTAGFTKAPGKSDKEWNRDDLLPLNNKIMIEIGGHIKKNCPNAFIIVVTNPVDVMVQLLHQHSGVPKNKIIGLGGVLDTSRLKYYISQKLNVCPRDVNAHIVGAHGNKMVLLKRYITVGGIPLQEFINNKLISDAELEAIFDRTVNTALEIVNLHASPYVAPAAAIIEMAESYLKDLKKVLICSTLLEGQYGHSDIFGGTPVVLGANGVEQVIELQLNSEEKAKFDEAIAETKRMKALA

Turning to `CCOc1cc(Cl)c(C(C)NC(=O)c2cccc(OC)c2)cc1OCC` (stereo not given), the growth inhibition in experiment [1] is 92% (active); in experiment [4], 98% (active). Besides, the results for the inhibition in experiment [2] and in experiment [3] were 29% and 6%, respectively. Besides, the outcome in experiment [5], in experiment [6], in experiment [7] and in experiment [8] was inactive.

With `CCCCCN1CCC(NC(=O)c2ccc(C(=O)Nc3ccc(C(C)C)cc3)cc2)C1` (stereo not given), the results for the growth inhibition in experiment [1] and in experiment [4] were 17% and 95% (active), respectively. In addition, the inhibition in experiment [2] was 38%; in experiment [3], 2%. The result in experiment [5], in experiment [6], in experiment [7] and in experiment [8] was inactive.

On to `O=C(Nc1cccc(F)c1)N(Cc1ccc(-c2cccc(CN3CCNCC3)c2)cc1)C1CCN(Cc2ccccc2)CC1`, for which the growth inhibition in experiment [1] was 54% (active); in experiment [4] it was 97% (active). In addition, the inhibition is 13% in experiment [2] and -1% in experiment [3]. Further, the outcome in experiment [5], in experiment [6], in experiment [7] and in experiment [8] was inactive.

`O=C(NC1CCC(N2CCC(c3nc4ccccc4s3)CC2)CC1)c1cc2ccccc2[nH]1` (stereo not given): the growth inhibition in experiment [1] is 37%; in experiment [4], 94% (active). Also, the inhibition in experiment [2] is 23%; in experiment [3] it was -1%. Besides, the outcome in experiment [5], in experiment [6], in experiment [7] and in experiment [8] was inactive.

With `CC(C)(C)C1CCc2onc(C(=O)Nc3cc(Cl)ccc3O)c2C1` (stereo not given), the growth inhibition in experiment [1] was 82% (active); in experiment [4], 98% (active). The inhibition was 5% in experiment [2] and -2% in experiment [3]. Besides, the outcome in experiment [5], in experiment [6], in experiment [7] and in experiment [8] was inactive.

Consider `COc1cc(Nc2nccc(N3CCC(NC(=O)Nc4cc(C)ccc4C)C3)n2)cc(OC)c1OC` (stereo not given), for which the results for the growth inhibition in experiment [1] and in experiment [4] were 52% (active) and 91% (active), respectively. For the same compound, the results for the inhibition in experiment [2] and in experiment [3] were 13% and 4%, respectively. Further, the outcome in experiment [5], in experiment [6], in experiment [7] and in experiment [8] was inactive.

As for `COCC(=O)Nc1nc2ccccc2[nH]1`, the growth inhibition in experiment [1] is 1%; in experiment [4] it was 98% (active). Also, the values for the inhibition in experiment [2] and in experiment [3] were -14% and -5%, respectively. Moreover, the outcome in experiment [5], in experiment [6], in experiment [7] and in experiment [8] was inactive.

In the case of `CN1CCN(CC(=O)Nc2ccc(-c3csc(-c4nc5ccccc5[nH]4)c3)cc2)CC1`, the growth inhibition is 46% in experiment [1] and 99% (active) in experiment [4]. For the same compound, the inhibition in experiment [2] is 6%; in experiment [3] it was -4%. The result in experiment [5], in experiment [6], in experiment [7] and in experiment [8] was inactive.

With `CC(C)(C)C1CC(=O)C[C@@H]2C(=O)N(C3CCCCC3)C(=O)[C@H]12` (stereo not given in full), the results for the growth inhibition in experiment [1] and in experiment [4] were 27% and 97% (active), respectively. Moreover, the inhibition in experiment [2] and in experiment [3] was -2% each time. Moreover, the outcome in experiment [5], in experiment [6], in experiment [7] and in experiment [8] was inactive.

For the compound `CC(C)(C)c1ccc(CN2CCC(NC(=O)c3ccc(-c4ccccc4F)s3)CC2)cc1`, the growth inhibition in experiment [1] is 37%; in experiment [4], 85% (active). Besides, the inhibition in experiment [2] was 36%; in experiment [3] it was 0%. In addition, the outcome in experiment [5], in experiment [6], in experiment [7] and in experiment [8] was inactive.

With `NC(N)=NN=Cc1cc2ccccc2c2ccccc12`, the values for the growth inhibition in experiment [1] and in experiment [4] were 63% (active) and 100% (active), respectively. The inhibition in experiment [2] is 25%; in experiment [3], 4%. In addition, the outcome in experiment [5], in experiment [6], in experiment [7] and in experiment [8] was inactive.

With `O=C(O[C@@H]1CN[C@H](C#Cc2cc3ncnc(Nc4ccc5c(cnn5Cc5cccc(F)c5)c4)c3s2)C1)N1CCCC1`, the growth inhibition is 56% (active) in experiment [1] and 86% (active) in experiment [4]. The results for the inhibition in experiment [2] and in experiment [3] were 9% and -3%, respectively. For the same compound, the result in experiment [5], in experiment [6], in experiment [7] and in experiment [8] was inactive.

Take `Cc1ncsc1CCN1C(=O)CC2(C1=O)C(=O)N(Cc1ccccc1)c1ccc(Cl)cc12` (stereo not given): the growth inhibition is 46% in experiment [1] and 86% (active) in experiment [4]. Moreover, the results for the inhibition in experiment [2] and in experiment [3] were 0% and 1%, respectively. For the same compound, the outcome in experiment [5], in experiment [6], in experiment [7] and in experiment [8] was inactive.

With `O=C(Nc1nccs1)c1cn(-c2ccccc2)nc1-c1ccc(Cl)s1`, the growth inhibition is 18% in experiment [1] and 96% (active) in experiment [4]. Moreover, the inhibition was 9% in experiment [2] and 0% in experiment [3]. Moreover, the outcome in experiment [5], in experiment [6], in experiment [7] and in experiment [8] was inactive.

With `Nc1ncc(-c2ccccc2)cc1-c1cccc2ncccc12`, the growth inhibition in experiment [1] was 99% (active); in experiment [4], 97% (active). Also, the inhibition is 82% (active) in experiment [2] and -2% in experiment [3]. Besides, the outcome in experiment [5], in experiment [6], in experiment [7] and in experiment [8] was inactive.

Consider `NCC1CCCN1Cc1ccc(-c2ccc(-c3nc4ccc(C(F)(F)F)cc4[nH]3)s2)cc1` (stereo not given), for which the values for the growth inhibition in experiment [1] and in experiment [4] were 97% (active) and 102% (active), respectively. Further, the inhibition in experiment [2] was 31%; in experiment [3], -3%. In addition, the outcome in experiment [5], in experiment [6], in experiment [7] and in experiment [8] was inactive.

For the compound `CC(O)C1CCCCN1C(=O)c1ccc(-c2ccc(-c3nc4ccccc4[nH]3)s2)cc1` (stereo not given), the growth inhibition is 98% (active) in experiment [1] and 101% (active) in experiment [4]. Besides, the values for the inhibition in experiment [2] and in experiment [3] were 33% and -2%, respectively. Moreover, the outcome in experiment [5], in experiment [6], in experiment [7] and in experiment [8] was inactive.

On to `CCN(CC)CCN(Cc1ccc(-c2ccc(C(F)(F)F)cc2)cc1)C(=O)Cn1c(CCc2cc(F)cc(F)c2)nc(=O)c2ccccc21`, for which the growth inhibition in experiment [1] is 80% (active); in experiment [4], 91% (active). For the same compound, the inhibition is 30% in experiment [2] and 2% in experiment [3]. The result in experiment [5], in experiment [6], in experiment [7] and in experiment [8] was inactive.

Turning to `CC1(CCN2CCC(c3c[nH]c4cnccc34)CC2)CCCc2c(Br)cccc2C1=O` (stereo not given), the growth inhibition is 66% (active) in experiment [1] and 101% (active) in experiment [4]. Moreover, the figures for the inhibition in experiment [2] and in experiment [3] were 14% and 3%, respectively. Moreover, the result in experiment [5], in experiment [6], in experiment [7] and in experiment [8] was inactive.

Consider `N#Cc1ccc(N2CCN(Cc3cccc(-c4ccc(-c5nc6ccc(C(F)(F)F)cc6[nH]5)s4)c3)CC2)nc1`, for which the figures for the growth inhibition in experiment [1] and in experiment [4] were 52% (active) and 96% (active), respectively. In addition, the results for the inhibition in experiment [2] and in experiment [3] were 31% and -4%, respectively. For the same compound, the outcome in experiment [5], in experiment [6], in experiment [7] and in experiment [8] was inactive.

The values above are taken from PubChem BioAssay.
